Experimental data reported in PubChem BioAssay AID1159580 (chemical genetic matrix, 2015).
Among all 5,500 compounds or so, about 2,000 (36%) were called active. Roughly 18% stayed inconclusive and do not appear here. Cut-off read from the data, not from the text of the source: active = normalized growth mostly below about 0.91 (no sharp cut-off); inconclusive = no clear call, values can overlap the other calls; inactive = mostly above about 0.92. The list shows a part of the results.

Assay: chemical genetic growth profiling, strain panel (AID 1159580);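 note: tested at 20 µM; growth read once vehicle control cultures reached saturation at 30 °C; 1 = growth at the plate median or of vehicle wells; lower values mean less growth of the strain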
Conditions: S. cerevisiae deletion strains, growth OD

Measured: normalized growth

O=C(/C=C/c1ccc(O)c(O)c1)OC(Cc1ccc(O)c(O)c1)C(=O)O (stereo not given)
inactive: locus YAL021C, strain ccr4, hits give low values 1.07 | locus YAL026C, strain drs2, hits give low values 1.03 | locus YAL030W, strain snc1, hits give low values 1.01 | locus YBL061C, strain skt5, hits give low values 1.05 | locus YBR009C, strain hhf1, hits give low values 1.01 | locus YBR023C, strain chs3, hits give low values 1.04 | locus YBR171W, strain sec66, hits give low values 1.01 | locus YBR231C, strain swc5, hits give low values 0.994 | locus YBR279W, strain paf1, hits give low values 1.02 | locus YCL011C, strain gbp2, hits give low values 1.02 | locus YCL016C, strain dcc1, hits give low values 1.05 | locus YCL061C, strain MRC1, hits give low values 1.03 | locus YCL069W, strain vba3, hits give low values 1.02 | locus YCR088W, strain abp1, hits give low values 1.02 | locus YDL005C, strain med2, hits give low values 1.01 | locus YDL040C, strain nat1, hits give low values 1.02 | locus YDR001C, strain nth1, hits give low values 1.02 | locus YDR069C, strain doa4, hits give low values 1.03 | locus YDR137W, strain rgp1, hits give low values 1.09 | locus YDR159W, strain sac3, hits give low values 0.922 | locus YDR195W, strain ref2 1.07 | locus YDR297W, strain sur2, hits give low values 1.02 | locus YDR334W, strain swr1, hits give low values 1.04 | locus YDR335W, strain msn5, hits give low values 1.03 | locus YDR392W, strain spt3, hits give low values 0.885 | locus YEL003W, strain gim4, hits give low values 0.999 | locus YEL037C, strain rad23, hits give low values 1.02 | locus YEL061C, strain CIN8 (second series), hits give low values 1.02 | locus YER015W, strain faa2, hits give low values 1.01 | locus YER016W, strain bim1, hits give low values 1.04 | locus YER111C, strain swi4, hits give low values 1.01 | locus YER155C, strain BEM2 (second series), hits give low values 0.997 | locus YFR010W, strain ubp6, hits give low values 0.997 | locus YGL167C, strain pmr1, hits give low values 1.01 | locus YGL173C, strain kem1, hits give low values 0.995 | locus YGL227W, strain vid30, hits give low values 1.02 | locus YGL240W, strain doc1, hits give low values 1.04 | locus YGL253W, strain hxk2, hits give low values 1.05 | locus YHR013C, strain ard1, hits give low values 0.999 | locus YHR027C, strain rpn1, hits give low values 1 | locus YHR030C, strain SLT2, hits give low values 0.982 | locus YHR079C, strain IRE1, hits give low values 0.989 | locus YHR142W, strain chs7, hits give low values 1.04 | locus YJL092W, strain hpr5, hits give low values 1.02 | locus YJL095W, strain BCK1 (second series), hits give low values 1.03 | locus YJL095W, strain BCK1, hits give low values 0.999 | locus YJL115W, strain asf1, hits give low values 1.02 | locus YJL129C, strain trk1, hits give low values 1.03 | locus YJL154C, strain vps35, hits give low values 1.02 | locus YJL164C, strain tpk1, hits give low values 0.99 | locus YJL166W, strain qcr8, hits give low values 1.03 | locus YJL187C, strain SWE1, hits give low values 1.03 | locus YJR066W, strain TOR1, hits give low values 0.912 | locus YKL160W, strain elf1, hits give low values 1.04 | locus YKR026C, strain gcn3, hits give low values 1.03 | locus YKR091W, strain srl3, hits give low values 1.01 | locus YLL001W, strain dnm1, hits give low values 1 | locus YLL026W, hits give low values 1.02 | locus YLL041C, strain sdh2, hits give low values 1.02 | locus YLR027C, strain aat2, hits give low values 1.04 | locus YLR113W, strain HOG1, hits give low values 0.979 | locus YLR221C, strain rsa3, hits give low values 0.989 | locus YLR258W, strain gsy2, hits give low values 1.01 | locus YLR262C, strain YPT6 (second series), hits give low values 1.05 | locus YLR320W, strain mms22, hits give low values 1 | locus YLR342W, strain FKS1, hits give low values 1.02 | locus YLR357W, strain rsc2, hits give low values 1.04 | locus YLR370C, strain arc18, hits give low values 1.03 | locus YLR384C, strain iki3, hits give low values 1 | locus YML120C, strain ndi1, hits give low values 0.994 | locus YMR058W, strain fet3, hits give low values 0.932 | locus YMR125W, strain sto1, hits give low values 1.02 | locus YMR129W, hits give low values 1.02 | locus YMR205C, strain PFK2, hits give low values 1.08 | locus YMR231W, strain pep5, hits give low values 1.01 | locus YNL071W, strain lat1, hits give low values 1.01 | locus YNL183C, strain NPR1, hits give low values 0.905 | locus YNL209W, strain ssb2, hits give low values 1 | locus YNL248C, strain rpa49, hits give low values 1.03 | locus YNL322C, strain KRE1 (second series), hits give low values 1.03 | locus YNR049C, strain mso1, hits give low values 1.02 | locus YOR001W, strain rrp6, hits give low values 0.965 | locus YOR070C, strain gyp1, hits give low values 1.01 | locus YOR080W, strain dia2, hits give low values 1.02 | locus YOR083W, strain WHI5, hits give low values 0.988 | locus YOR106W, strain vam3, hits give low values 1.05 | locus YOR231W, strain MKK1, hits give low values 1 | locus YOR265W, strain rbl2, hits give low values 1.01 | locus YOR270C, strain vph1, hits give low values 1.07 | locus YOR290C, strain snf2, hits give low values 1.04 | locus YPL051W, strain arl3, hits give low values 1.04 | locus YPL078C, strain atp4, hits give low values 1.06 | locus YPL106C, strain sse1, hits give low values 1.06 | locus YPL240C, strain hsp82, hits give low values 1.02 | locus YPL256C, strain CLN2, hits give low values 1
